Data as given in the supplement of paper PMC10849652.
Targets with a hit are over-represented here; the source holds about 8,800 in all. About 0.5% of all pairs of compound and target were hits. Unmarked numbers belong to inactive results.

Experiments:
Experiment in all cases: log2 fold change, soluble protein after heating vs DMSO (PISA); higher = thermal stabilisation; K562 lysate, 10 uM; active = over 0.2 and 3.5 SD of the protein, either way, in both replicates (recomputed)
nilotinib = compound: Cc1cn(-c2cc(NC(=O)c3ccc(C)c(Nc4nccc(-c5cccnc5)n4)c3)cc(C(F)(F)F)c2)cn1 [nilotinib]
Procedure, shortened: (§1)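 Thermal stability, expressed as log-two fold change relative to solvent controls, is given from duplicates. Crude K562 extract in PBS pH 7.4 with 1 mM MgCl2, at 1 mg/mL protein, was treated with 10 μM compound for 30 min and heated in aliquots for 3 min across 48°C-58°C. After pooling, adjustment to 0.5% NP-40 at 4°C and centrifugation at 21,000xg for 90 min, supernatant protein was measured by TMTpro 16plex LC-MS/MS with channel sums equalised.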

[1] = compound: Cc1nc(Nc2n[nH]c3c2CN(C(=O)N[C@H](CN(C)C)c2ccccc2)C3(C)C)c2sccc2n1
Procedure, shortened: as §1

dasatinib = compound: Cc1nc(Nc2ncc(C(=O)Nc3c(C)cccc3Cl)s2)cc(N2CCN(CCO)CC2)n1 [dasatinib]
Procedure, shortened: as §1

[2] = compound: Cc1ncc(-c2ccnc(Nc3ccc(S(C)(=O)=O)cc3)n2)n1C(C)C
Procedure, shortened: as §1

[3] = compound: Cn1cc(-c2ccc3c(c2)CCN3C(=O)Cc2cccc(C(F)(F)F)c2)c2c(N)ncnc21
Procedure, shortened: as §1

quisinostat = compound: Cn1cc(CNCC2CCN(c3ncc(C(=O)NO)cn3)CC2)c2ccccc21 [quisinostat]
Procedure, shortened: as §1

tipifarnib = compound: Cn1cncc1[C@@](N)(c1ccc(Cl)cc1)c1ccc2c(c1)c(-c1cccc(Cl)c1)cc(=O)n2C [tipifarnib]
Procedure, shortened: as §1

[4] = compound: NC(=O)Nc1cc(-c2cccc(F)c2)sc1C(=O)N[C@H]1CCCNC1
Procedure, shortened: as §1

[5] = compound: NC(=O)c1cnc(N[C@@H]2CCCC[C@@H]2N)nc1Nc1cccc(-n2nccn2)c1
Procedure, shortened: as §1

[6] = compound: NC1(c2ccc(-c3nc4ccn5c(=O)[nH]nc5c4cc3-c3ccccc3)cc2)CCC1
Procedure, shortened: as §1

[7] = compound: NCC(=O)Nc1ccc(-n2nc(C(F)(F)F)cc2-c2ccc3c(ccc4ccccc43)c2)cc1
Procedure, shortened: as §1

vorinostat = compound: O=C(CCCCCCC(=O)Nc1ccccc1)NO [vorinostat]
Procedure, shortened: as §1

silmitasertib = compound: O=C(O)c1ccc2c(c1)nc(Nc1cccc(Cl)c1)c1ccncc12 [silmitasertib]
Procedure, shortened: as §1

[8] = compound: O=C1NC(=O)C(c2cnc3ccccn23)=C1c1cn2c3c(cc(F)cc13)CN(C(=O)N1CCCCC1)CC2
Procedure, shortened: as §1

entospletinib = compound: c1cn2cc(-c3ccc4cn[nH]c4c3)nc(Nc3ccc(N4CCOCC4)cc3)c2n1 [entospletinib]
Procedure, shortened: as §1

MAPKAPK2 (UniProt P49137)
Sequence of UniProt P49137 (P49137 whole entry, looked up): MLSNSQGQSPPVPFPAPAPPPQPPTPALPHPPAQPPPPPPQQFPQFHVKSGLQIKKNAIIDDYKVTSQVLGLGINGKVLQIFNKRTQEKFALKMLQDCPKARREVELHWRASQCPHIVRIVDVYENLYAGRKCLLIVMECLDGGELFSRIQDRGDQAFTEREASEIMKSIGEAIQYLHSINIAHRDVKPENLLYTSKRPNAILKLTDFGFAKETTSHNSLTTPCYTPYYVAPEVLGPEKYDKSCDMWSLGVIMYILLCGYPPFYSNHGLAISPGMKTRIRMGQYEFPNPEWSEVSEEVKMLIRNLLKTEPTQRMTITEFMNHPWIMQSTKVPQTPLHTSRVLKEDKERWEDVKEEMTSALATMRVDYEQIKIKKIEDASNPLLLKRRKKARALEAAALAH
log2 fold change (nilotinib): 0.032 | log2 fold change [1]: 0.068 | log2 fold change (dasatinib): -0.043 | log2 fold change [2]: -0.008 | log2 fold change [3]: 0 | log2 fold change (quisinostat): 0.01 | log2 fold change (tipifarnib): 0.032 | log2 fold change [4]: 0.148 | log2 fold change [5]: 0.022 | log2 fold change [6]: 0.008 | log2 fold change [7]: -0.019 | log2 fold change (vorinostat): -0.36 (active) | log2 fold change (silmitasertib): 0.072 | log2 fold change [8]: -0.014 | log2 fold change (entospletinib): 0.04

MARK1 (UniProt Q9P0L2)
log2 fold change (nilotinib): 0.035 | log2 fold change [1]: -0.113 | log2 fold change (dasatinib): -0.123 | log2 fold change [2]: -0.019 | log2 fold change [3]: 0.003 | log2 fold change (quisinostat): 0.092 | log2 fold change (tipifarnib): 0.023 | log2 fold change [4]: -0.083 | log2 fold change [5]: -0.03 | log2 fold change [6]: -0.072 | log2 fold change [7]: 0.017 | log2 fold change (vorinostat): -0.225 | log2 fold change (silmitasertib): 0.485 (active) | log2 fold change [8]: -0.059 | log2 fold change (entospletinib): 0.049

KIF4A (UniProt O95239)
Sequence of UniProt O95239 (O95239 whole entry, looked up): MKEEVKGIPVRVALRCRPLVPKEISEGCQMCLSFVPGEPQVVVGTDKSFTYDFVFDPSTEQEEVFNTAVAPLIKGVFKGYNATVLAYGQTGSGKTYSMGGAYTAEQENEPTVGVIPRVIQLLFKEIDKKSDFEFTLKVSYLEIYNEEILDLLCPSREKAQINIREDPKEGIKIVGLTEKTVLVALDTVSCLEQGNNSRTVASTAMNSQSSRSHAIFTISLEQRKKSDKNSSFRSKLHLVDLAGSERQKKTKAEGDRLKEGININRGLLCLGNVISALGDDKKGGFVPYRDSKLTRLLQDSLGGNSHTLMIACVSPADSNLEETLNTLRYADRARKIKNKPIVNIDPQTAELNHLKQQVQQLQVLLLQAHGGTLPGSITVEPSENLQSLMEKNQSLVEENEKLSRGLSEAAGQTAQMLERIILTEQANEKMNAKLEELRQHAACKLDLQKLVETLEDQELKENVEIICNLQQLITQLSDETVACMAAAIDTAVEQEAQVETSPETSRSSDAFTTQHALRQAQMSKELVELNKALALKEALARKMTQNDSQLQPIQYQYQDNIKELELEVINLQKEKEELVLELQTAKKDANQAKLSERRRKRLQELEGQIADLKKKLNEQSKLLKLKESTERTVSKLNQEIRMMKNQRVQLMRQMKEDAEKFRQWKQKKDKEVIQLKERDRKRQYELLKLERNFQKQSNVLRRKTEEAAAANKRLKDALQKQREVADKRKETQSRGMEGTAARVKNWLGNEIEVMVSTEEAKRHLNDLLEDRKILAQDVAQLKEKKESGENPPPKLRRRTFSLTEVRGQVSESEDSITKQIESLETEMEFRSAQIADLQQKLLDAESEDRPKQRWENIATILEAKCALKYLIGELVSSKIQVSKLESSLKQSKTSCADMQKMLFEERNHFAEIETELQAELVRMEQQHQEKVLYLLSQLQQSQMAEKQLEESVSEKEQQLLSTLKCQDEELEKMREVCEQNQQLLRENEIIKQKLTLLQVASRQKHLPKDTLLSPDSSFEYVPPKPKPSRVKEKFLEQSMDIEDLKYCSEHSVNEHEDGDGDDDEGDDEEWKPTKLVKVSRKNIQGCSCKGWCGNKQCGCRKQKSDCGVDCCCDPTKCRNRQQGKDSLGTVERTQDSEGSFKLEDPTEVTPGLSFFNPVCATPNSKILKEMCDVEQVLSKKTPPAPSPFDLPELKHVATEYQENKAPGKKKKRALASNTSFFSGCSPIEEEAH
log2 fold change (nilotinib): -0.02 | log2 fold change [1]: 0.029 | log2 fold change (dasatinib): -0.011 | log2 fold change [2]: 0.014 | log2 fold change [3]: 0.037 | log2 fold change (quisinostat): -0.104 | log2 fold change (tipifarnib): 0.017 | log2 fold change [4]: 0.042 | log2 fold change [5]: -0.014 | log2 fold change [6]: 0.014 | log2 fold change [7]: -0.017 | log2 fold change (vorinostat): -0.445 (active) | log2 fold change (silmitasertib): 0.017 | log2 fold change [8]: 0.013 | log2 fold change (entospletinib): 0.001

KLHL12 isoform 2 (UniProt Q53G59)
Sequence of UniProt Q53G59 (Q53G59 whole entry, looked up): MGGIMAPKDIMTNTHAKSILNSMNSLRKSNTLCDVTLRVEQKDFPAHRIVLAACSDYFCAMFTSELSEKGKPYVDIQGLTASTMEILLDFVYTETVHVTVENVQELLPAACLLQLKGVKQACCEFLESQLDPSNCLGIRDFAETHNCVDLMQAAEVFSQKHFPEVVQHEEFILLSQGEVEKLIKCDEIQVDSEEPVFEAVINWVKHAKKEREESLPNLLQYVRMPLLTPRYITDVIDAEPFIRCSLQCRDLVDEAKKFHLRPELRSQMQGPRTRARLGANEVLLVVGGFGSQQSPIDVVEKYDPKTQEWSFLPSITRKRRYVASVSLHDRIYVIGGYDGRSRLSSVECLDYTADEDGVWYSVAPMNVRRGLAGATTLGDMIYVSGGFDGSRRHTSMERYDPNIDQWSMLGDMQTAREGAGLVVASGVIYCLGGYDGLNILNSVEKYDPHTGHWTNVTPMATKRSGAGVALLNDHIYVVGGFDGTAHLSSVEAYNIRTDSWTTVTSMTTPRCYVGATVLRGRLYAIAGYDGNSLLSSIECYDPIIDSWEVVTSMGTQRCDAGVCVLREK
log2 fold change (nilotinib): -0.037 | log2 fold change [1]: -0.044 | log2 fold change (dasatinib): -0.056 | log2 fold change [2]: 0.064 | log2 fold change [3]: -0.07 | log2 fold change (quisinostat): 0.04 | log2 fold change (tipifarnib): 0.015 | log2 fold change [4]: 0.097 | log2 fold change [5]: 0.043 | log2 fold change [6]: 0.035 | log2 fold change [7]: 0.135 | log2 fold change (vorinostat): -0.108 | log2 fold change (silmitasertib): 0.024 | log2 fold change [8]: 0.003

MRPL19 (UniProt P49406)
log2 fold change (nilotinib): 0.001 | log2 fold change [1]: -0.015 | log2 fold change (dasatinib): -0.039 | log2 fold change [2]: -0.004 | log2 fold change [3]: 0.005 | log2 fold change (quisinostat): -0.055 | log2 fold change (tipifarnib): 0.033 | log2 fold change [4]: 0.024 | log2 fold change [5]: -0.018 | log2 fold change [6]: -0.044 | log2 fold change [7]: 0 | log2 fold change (vorinostat): -0.311 (active) | log2 fold change (silmitasertib): 0.012 | log2 fold change [8]: 0.027 | log2 fold change (entospletinib): -0.054

MAP4 (UniProt P27816)
Sequence of UniProt P27816 (P27816 whole entry, looked up): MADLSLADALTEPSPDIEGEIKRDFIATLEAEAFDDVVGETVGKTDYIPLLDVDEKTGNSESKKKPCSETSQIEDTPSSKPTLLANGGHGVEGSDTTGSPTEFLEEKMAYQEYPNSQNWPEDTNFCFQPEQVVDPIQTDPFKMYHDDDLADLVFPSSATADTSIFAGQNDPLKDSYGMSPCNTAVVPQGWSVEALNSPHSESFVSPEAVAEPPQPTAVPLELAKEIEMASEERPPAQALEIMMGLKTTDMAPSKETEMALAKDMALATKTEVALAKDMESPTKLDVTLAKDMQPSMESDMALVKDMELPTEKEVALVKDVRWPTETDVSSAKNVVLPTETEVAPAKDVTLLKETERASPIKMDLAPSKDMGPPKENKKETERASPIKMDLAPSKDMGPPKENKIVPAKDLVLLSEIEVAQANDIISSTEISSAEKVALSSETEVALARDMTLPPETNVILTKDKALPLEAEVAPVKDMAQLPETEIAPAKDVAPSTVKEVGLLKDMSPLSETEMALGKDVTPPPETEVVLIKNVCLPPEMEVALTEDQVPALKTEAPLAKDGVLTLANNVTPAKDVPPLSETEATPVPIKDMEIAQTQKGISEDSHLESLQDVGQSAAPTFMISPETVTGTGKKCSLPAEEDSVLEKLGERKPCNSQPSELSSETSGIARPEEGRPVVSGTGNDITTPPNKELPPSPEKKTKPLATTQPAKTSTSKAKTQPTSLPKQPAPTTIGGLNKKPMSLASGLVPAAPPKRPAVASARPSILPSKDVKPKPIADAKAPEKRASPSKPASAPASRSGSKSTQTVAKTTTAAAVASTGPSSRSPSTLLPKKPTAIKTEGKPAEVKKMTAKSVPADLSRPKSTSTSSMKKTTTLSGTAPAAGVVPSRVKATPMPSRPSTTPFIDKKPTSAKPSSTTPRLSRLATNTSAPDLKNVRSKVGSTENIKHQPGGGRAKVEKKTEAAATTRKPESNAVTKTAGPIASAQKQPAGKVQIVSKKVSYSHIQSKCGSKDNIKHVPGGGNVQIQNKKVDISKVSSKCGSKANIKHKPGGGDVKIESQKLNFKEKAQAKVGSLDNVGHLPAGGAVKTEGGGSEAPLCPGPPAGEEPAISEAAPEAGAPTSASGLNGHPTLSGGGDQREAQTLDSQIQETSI
log2 fold change (nilotinib): -0.002 | log2 fold change [1]: -0.001 | log2 fold change (dasatinib): 0.013 | log2 fold change [2]: 0.016 | log2 fold change [3]: -0.036 | log2 fold change (quisinostat): -0.001 | log2 fold change (tipifarnib): 0.012 | log2 fold change [4]: -0.034 | log2 fold change [5]: -0.011 | log2 fold change [6]: -0.003 | log2 fold change [7]: 0.017 | log2 fold change (vorinostat): 0.092 | log2 fold change (silmitasertib): -0.023 | log2 fold change [8]: 0.016 | log2 fold change (entospletinib): 0.005

MRPL28 (UniProt Q13084)
log2 fold change (nilotinib): 0.03 | log2 fold change [1]: -0.111 | log2 fold change (dasatinib): -0.013 | log2 fold change [2]: -0.037 | log2 fold change [3]: 0.051 | log2 fold change (quisinostat): -0.031 | log2 fold change (tipifarnib): 0.149 | log2 fold change [4]: 0.057 | log2 fold change [5]: 0.015 | log2 fold change [6]: -0.058 | log2 fold change [7]: 0.002 | log2 fold change (vorinostat): -0.037 | log2 fold change (silmitasertib): 0.022 | log2 fold change [8]: 0.044 | log2 fold change (entospletinib): 0.129

MICU1 isoform 3 (UniProt Q9BPX6)
Sequence of UniProt Q9BPX6 (Q9BPX6 whole entry, looked up): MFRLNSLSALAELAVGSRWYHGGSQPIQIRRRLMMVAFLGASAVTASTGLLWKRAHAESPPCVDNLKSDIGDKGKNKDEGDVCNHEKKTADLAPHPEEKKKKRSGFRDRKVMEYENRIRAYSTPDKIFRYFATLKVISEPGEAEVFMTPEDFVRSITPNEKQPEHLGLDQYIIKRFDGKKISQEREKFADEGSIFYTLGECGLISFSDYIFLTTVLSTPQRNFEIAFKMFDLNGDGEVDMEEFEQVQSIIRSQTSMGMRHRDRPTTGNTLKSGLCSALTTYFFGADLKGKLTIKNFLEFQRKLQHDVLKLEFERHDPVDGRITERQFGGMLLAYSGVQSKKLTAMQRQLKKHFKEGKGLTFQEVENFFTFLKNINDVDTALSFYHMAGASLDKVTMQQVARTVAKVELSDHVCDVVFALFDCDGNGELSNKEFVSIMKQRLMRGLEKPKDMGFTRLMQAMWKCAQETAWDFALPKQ
log2 fold change (nilotinib): 0.01 | log2 fold change [1]: -0.044 | log2 fold change (dasatinib): -0.02 | log2 fold change [2]: -0.015 | log2 fold change [3]: 0.027 | log2 fold change (quisinostat): 0.002 | log2 fold change (tipifarnib): -0.015 | log2 fold change [4]: -0.026 | log2 fold change [5]: 0.06 | log2 fold change [6]: -0.021 | log2 fold change [7]: -0.085 | log2 fold change (vorinostat): -0.133 | log2 fold change (silmitasertib): 0.065 | log2 fold change [8]: -0.003 | log2 fold change (entospletinib): -0.019

KMT2A isoform 3 (UniProt Q03164)
log2 fold change (nilotinib): 0.098 | log2 fold change [1]: -0.428 (active) | log2 fold change (dasatinib): 0.017 | log2 fold change [2]: 0.154 | log2 fold change [3]: 0.056 | log2 fold change (quisinostat): -0.156 | log2 fold change (tipifarnib): -0.178 | log2 fold change [4]: 0.032 | log2 fold change [5]: 0.133 | log2 fold change [6]: -0.037 | log2 fold change [7]: 0.046 | log2 fold change (vorinostat): 0.101 | log2 fold change (silmitasertib): 0.012 | log2 fold change [8]: 0.066 | log2 fold change (entospletinib): -0.034

MARCHF6 (UniProt O60337)
Sequence of UniProt O60337 (O60337 whole entry, looked up): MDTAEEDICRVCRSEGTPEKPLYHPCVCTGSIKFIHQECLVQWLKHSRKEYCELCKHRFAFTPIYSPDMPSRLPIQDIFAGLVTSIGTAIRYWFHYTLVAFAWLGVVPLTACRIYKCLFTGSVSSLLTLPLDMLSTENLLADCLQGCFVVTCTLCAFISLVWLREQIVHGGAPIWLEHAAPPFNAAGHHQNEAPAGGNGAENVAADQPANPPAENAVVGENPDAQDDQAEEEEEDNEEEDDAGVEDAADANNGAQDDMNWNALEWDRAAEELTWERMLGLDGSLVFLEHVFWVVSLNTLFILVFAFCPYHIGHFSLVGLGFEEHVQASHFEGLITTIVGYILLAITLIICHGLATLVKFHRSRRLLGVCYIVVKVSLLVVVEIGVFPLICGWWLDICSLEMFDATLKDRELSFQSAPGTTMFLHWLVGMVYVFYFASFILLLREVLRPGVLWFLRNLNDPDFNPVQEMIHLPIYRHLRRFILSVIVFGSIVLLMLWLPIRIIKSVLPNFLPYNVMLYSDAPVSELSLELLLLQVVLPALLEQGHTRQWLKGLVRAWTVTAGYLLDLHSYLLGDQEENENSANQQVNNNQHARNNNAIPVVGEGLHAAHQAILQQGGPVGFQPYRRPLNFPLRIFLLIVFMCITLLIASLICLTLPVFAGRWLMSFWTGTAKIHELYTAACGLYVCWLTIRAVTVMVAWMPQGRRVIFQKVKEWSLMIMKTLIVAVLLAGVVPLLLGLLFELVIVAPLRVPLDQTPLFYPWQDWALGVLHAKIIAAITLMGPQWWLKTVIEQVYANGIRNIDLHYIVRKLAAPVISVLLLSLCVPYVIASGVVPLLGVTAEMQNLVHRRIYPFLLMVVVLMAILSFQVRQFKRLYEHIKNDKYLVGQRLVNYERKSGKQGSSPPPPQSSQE
log2 fold change (nilotinib): 0.164 | log2 fold change [1]: -0.024 | log2 fold change (dasatinib): -0.136 | log2 fold change [2]: 0.04 | log2 fold change [3]: -0.169 | log2 fold change (quisinostat): -0.085 | log2 fold change (tipifarnib): -0.179 | log2 fold change [4]: -0.025 | log2 fold change [5]: -0.023 | log2 fold change [6]: -0.008 | log2 fold change [7]: 0 | log2 fold change (vorinostat): 0.057 | log2 fold change (silmitasertib): -0.037 | log2 fold change [8]: -0.06 | log2 fold change (entospletinib): -0.028
